Source: PubChem BioAssay
BAZ2B block = qHTS Assay for Inhibitors of BAZ2B; Bromodomain adjacent to zinc finger domain protein 2B (Homo sapiens), Q9UIF8; AlphaScreen BAZ2B-H3K14Ac peptide displacement; Potency, µM (doses to about 114 µM), inactives show top-dose activity change, negative = inhibition, most hits filed as inhibitors; 4.4% of 360,000 active; AID 504333, 2011; also: % is scaled to controls: 0 for no effect and ±100 for the full control effect; nearly all actives have a fitted effect of over 60% in size
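AlphaScreen luminescence quantifies BAZ2B engagement of H3K14Ac peptide; the protein and biotinylated peptide are both at 50 nM final, buffer PBS pH 7.4 with 0.01% Tween-20, all steps at room temperature.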
G9a block = qHTS Assay for Inhibitors of Histone Lysine Methyltransferase G9a. Histone-lysine N-methyltransferase EHMT2 (Homo sapiens), Q96KQ7. G9a H3K9 monomethylation, AlphaScreen, 2 h. Potency, µM (series often up to 102 µM), for inactives: at the top dose activity, negative = inhibition, usual class: inhibitors. 8.8% of 350,000 active. AID 504332, 2011; also: % is scaled to controls: 0 for no effect and ±100 for the full control effect; nearly all actives have a fitted effect of over 75% in size
Target sequence (Q96KQ7 913-1193 limits assumed): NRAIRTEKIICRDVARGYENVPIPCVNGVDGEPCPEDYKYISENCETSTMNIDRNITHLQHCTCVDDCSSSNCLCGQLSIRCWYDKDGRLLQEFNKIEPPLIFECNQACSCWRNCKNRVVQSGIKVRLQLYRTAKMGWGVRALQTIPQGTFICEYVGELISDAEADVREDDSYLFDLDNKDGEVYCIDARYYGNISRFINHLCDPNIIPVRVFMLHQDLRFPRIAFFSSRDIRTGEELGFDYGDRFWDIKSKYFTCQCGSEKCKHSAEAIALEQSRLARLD
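Enzyme 20 nM + cpd, 15 min RT; add b-H3K9 pep 500 nM / SAM 20 uM; 2 h RT; anti-H3K9me1 Ab 0.5 ug/mL + SA donor / anti-rabbit acceptor beads 20 ug/mL each, 10 min; AlphaScreen read.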
HP1b chromo inh = HTS for Inhibitors of HP1-beta Chromodomain Interactions with Methylated Histone Tails | AlphaScreen HP1-beta / biotin-H3K9me3 peptide binding | Potency, µM (doses to about 114 µM), inactives show top-dose activity change, negative = inhibition, hits mostly inhibitors | 0.56% of 390,000 active; also: nearly all actives have a fitted effect of over 70% in size
Target sequence (P83916 whole entry, looked up): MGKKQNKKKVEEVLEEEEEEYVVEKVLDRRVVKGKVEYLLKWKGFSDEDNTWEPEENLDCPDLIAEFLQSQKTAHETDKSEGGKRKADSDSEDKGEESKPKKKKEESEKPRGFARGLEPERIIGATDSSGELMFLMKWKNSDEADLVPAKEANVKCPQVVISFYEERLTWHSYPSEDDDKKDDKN
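Compound inhibition of the preformed complex between 50 nM HP1-beta and 50 nM biotinylated H3K9me3 peptide was read by AlphaScreen. Buffer was PBS pH 7.4 with 0.01% Tween-20. Incubations ran 30 min at room temperature, with 10 ug/mL donor/acceptor beads.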
L3MBTL1 block = qHTS Assay for the Inhibitors of L3MBTL1. Lethal(3)malignant brain tumor-like protein 1 (Homo sapiens), Q9Y468. AlphaScreen L3MBTL1–H3K9me1 peptide binding. Potency, µM (highest dose often 57.1 µM), for inactives: at the top dose activity, negative = inhibition, hits mostly inhibitors. 0.66% of 230,000 active; also: % is scaled to controls: 0 for no effect and ±100 for the full control effect; nearly all actives have a fitted effect of over 60% in size
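L3MBTL1 (50 nM) pre-complexed 30 min with biotinylated H3(1-15)K9me1 peptide (75 nM), then compounds added for 30 min at room temperature; AlphaScreen streptavidin donor/nickel chelate acceptor beads (10 ug/mL final) read after 30 min dark incubation.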
Sfp PPTase inh = qHTS Assay for Inhibitors of Bacillus subtilis Sfp phosphopantetheinyl transferase (PPTase); Potency, µM, for inactives: largest response in the series, negative = inhibition, most hits filed as inhibitors; Biochemical Sfp PPTase activity, qHTS; AID 1490, 2009; 3.5% of 310,000 active; 4'-phosphopantetheinyl transferase ffp (Bacillus subtilis), Q9F4F7;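 also: the enzyme is Sfp with the accession as filed and its product quenches rhodamine fluorescence; 0% = enzyme reaction without inhibitor and -100% = no enzyme wells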
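Sfp 15 nM + cpd, 15 min RT; start w/ rhodamine-CoA 5 uM, BHQ-2-YbbR 12.5 uM (final); 50 mM Hepes pH 7.6, 10 mM MgCl2, 0.01% NP-40, 0.01% BSA; read 525/598 nm at 0 and 30 min.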
JMJD2A Tudor inh = qHTS Assay for Inhibitors of JMJD2A-Tudor Domain | Lysine-specific demethylase 4A (Homo sapiens), O75164 | AlphaScreen JMJD2A-Tudor / H3K4me3 peptide binding | Potency, µM (titrated, usually from 114 µM), inactives show top-dose activity change, negative = inhibition, actives largely listed as inhibitors | 4.4% of 390,000 active | AID 504339, 2011; also: % is scaled to controls: 0 for no effect and ±100 for the full control effect; nearly all actives have a fitted effect of over 50% in size
* hit, by the source's call; ? = inconclusive; nt = no result given; [ ] = dose if it differs, or a comment. This is a sample that favours compounds with a hit; in the whole collection about 12% have one here. Calls follow the shape of the dose curve; as a rule, active = well fitted curve in the direction sought with a large enough effect; inconclusive = small, poorly fitted or top-dose-only effect, or another doubt; inactive = no such curve, though single readings can be large; an effect the other way counts as inactive or inconclusive. Potency is read from the fitted curve at half-maximal effect.

SMILES	BAZ2B block	G9a block	HP1b chromo inh	L3MBTL1 block	Sfp PPTase inh	JMJD2A Tudor inh
CC1CC(C)(C)Nc2ccc(OC(=O)c3ccco3)cc21 (configuration not stated)	?	45µM*	-9%	?	-13%	?
COC(=O)C(CCSC)NC(=O)Cn1ncc2c([nH]c3ccccc32)c1=O (configuration not stated)	0%	4%[59 µM]	18%	nt	nt	-1%
Nc1nn2cc(-c3ccc(Br)cc3)nc2c2ccccc12	-31%	79µM*	16%	nt	-14%	-18%
COc1ccc(CC2(C)OC(c3ccc(C)cc3)=NN2C(C)=O)cc1 (configuration not stated)	11%	10%	26%	17%	-15%	0%
CCCN(CCC)CCCNC(=O)Cn1ncc2c3ccccc3n(Cc3ccccc3F)c2c1=O	-14%	-2%[59 µM]	38%	nt	nt	-14%
NC(=O)c1ccc(N=Nc2c(O)c3ccccc3[nH]c2=O)cc1	?	?	nt	-17%	-8%	nt
CC1CCCCN1S(=O)(=O)c1ccc(C(=O)N2CCOCC2)cc1 (configuration not stated)	18%	56µM*	10%	nt	18%	-6%
COc1ccc2c(c1)C(=O)[C@@H](OC(=O)NCCc1ccc(OC)c(OC)c1)[C@H](c1ccc(OC)c(Br)c1)O2	nt	nt	nt	nt	-3%	nt
CC(N)(C(=O)O)c1ccc(S(=O)(=O)O)cc1 (configuration not stated)	nt	18%[59 µM]	nt	nt	50µM*	nt
COc1ccc(N2CCN(C(=O)COC(=O)CNC(=O)c3ccc(Cl)cc3Cl)CC2)cc1	-30%	45µM*	-10%	-15%	nt	-13%
CN(C)CCCNC(=S)NCC(c1ccc(Cl)cc1Cl)c1c[nH]c2ccccc12 (configuration not stated)	?	?	-17%[57 µM]	nt	50µM*	?
C=CCN1C=CC=C/C1=C1\SC(=S)N(C)C1=O	?	?	?	nt	?	-17%
COc1cccc(-c2cnc(NCc3cc(Cl)ccc3O)n2C)c1	40µM*	8.9µM*	?	?	?	4.5µM*
COc1ccc2[nH]c(C(=O)O)c(CCNC(=O)/C=C/c3ccc(O)c(OC)c3)c2c1	-4%	-15%	25%	nt	14%	-16%
Cc1cc(Nc2ccccc2Cl)n2nc(-c3ccco3)nc2n1	-5%	0%[12.7 µM]	33%	nt	nt	3%
CCOC(=O)C1=C(O)C(=O)N(C2CCCCC2)C1	-14%	?	4%	-2%	27%	4%
CCCOc1ccc(N2C(=O)C3ON(c4ccccc4)C(CCC)C3C2=O)cc1 (configuration not stated)	-1%	40µM*	51%	nt	5%	7%[57.1 µM]
O=[N+]([O-])c1cccc2c3c([nH]c12)CCCC3	?	8.9µM*	?	-2%	18%	-29%
Cc1ccc(-n2c(Cc3ccccc3)n[nH]c2=S)cc1	-23%	2.2µM*	-5%	0%	-16%	7.1µM*
N#Cc1cc(C(=O)c2cc(Cl)ccc2O)cn(-c2ccccc2)c1=O	-29%	10%[59 µM]	27%	-5%	10%	-12%
CCn1c(-c2cc(-c3cc(OC)ccc3OC)nc3ccccc23)n[nH]c1=S	?	3.5µM*	28%	nt	1%	20µM*
O=[N+]([O-])c1ccccc1S(=O)(=O)N1CCN(Cc2ccc3c(c2)OCO3)CC1	50µM*	10µM*	16µM*	-15%	-20%	-27%[11.4 µM]
COc1cccc(-c2nc(SCC(=O)Nc3ccc4c(c3)OCO4)c(-c3ccccc3)[nH]2)c1	?	8.9µM*	?	nt	nt	?
